Measured values from ChEMBL document CHEMBL3988442, “University of Dundee, Small-Polar-MMV Screening Library” (2021).
The whole screen tested about 69,000 compounds, of which about 950 (1.4%) showed an effect of 50% or more. For the sample, strong results were picked, then their nearest neighbours and some compounds at random.

Each compound was assayed on Mycobacterium tuberculosis (assay: Cornell M. t heat shock assay; note: in the data most compounds retested in dose-response had high values).
Assay type: functional, organism-based
Set-up: dose or concentration left out as unconfirmed
For `O=C(NCc1ccco1)Nc1cccc(S(=O)(=O)C(F)F)c1`, the “Percent Effect” value was 31.42%. For `Cc1ccccc1CS(=O)(=O)Cc1nc(C2CC2)no1`, the “Percent Effect” value was 92.63%. `COCc1nc2cc(NCc3ccc(C)o3)ccc2o1` was tested, and the “Percent Effect” value was 60.09%. In the case of `O=C(O)C(F)(F)F.O=C1COC2(CCN(CC3CCC3)CC2)CN1c1cncnc1`, the “Percent Effect” value is reported as -21.31%. `c1cnc(N2CCC(c3n[nH]c4ncccc34)C2)nc1` (stereo not drawn) was tested, and the “Percent Effect” value was -8.956%. With `CO[C@H]1CCN(Cc2cccs2)[C@@H]2CN(Cc3ccncc3)C[C@H]12.O=C(O)C(F)(F)F.O=C(O)C(F)(F)F.O=C(O)C(F)(F)F` the “Percent Effect” value was 0.7697%. `CC1c2ncc(Cn3cccn3)n2CCN1Cc1cccnc1.O=C(O)C(F)(F)F.O=C(O)C(F)(F)F` (stereo not drawn) was tested, and the “Percent Effect” value was -18.15%. `Cc1nccn1-c1cccc(C2CCCN2)n1.Cl` (stereo not drawn) was tested, and the “Percent Effect” value was -11.58%. In the case of `CCOc1ccccc1C1CCCN1.Cl` (stereo not drawn), the “Percent Effect” value is reported as 3.065%. In the case of `COc1ccc(CN2CC[C@H]3[C@H]2CCN3C(=O)c2cnn(C)c2)cc1.O=C(O)C(F)(F)F`, the “Percent Effect” value is reported as 1.435%. In the case of `c1ccc2nc(N3CCOC(Cn4cccn4)C3)cnc2c1` (stereo not drawn), the “Percent Effect” value is reported as -17.06%. `Cc1ccc(CN2CCC3(C2)C(=O)N(CC(C)C)c2ccccc23)s1` (stereo not drawn) was tested, and the “Percent Effect” value was 104.8%. `O=C(O)C(F)(F)F.c1csc(CN2Cc3nccn3CC(Cn3cncn3)C2)c1` (stereo not drawn) was tested, and the “Percent Effect” value was -12.15%. In the case of `Cc1ccoc1C(=O)N1CC[C@@H]2CN(C3CCOCC3)CCO[C@@H]2C1.O=C(O)C(F)(F)F`, the “Percent Effect” value is reported as 6.269%. With `O=C(O)C(F)(F)F.c1cnc(N2CCO[C@H]3CN(CC4CCC4)C[C@H]32)cn1` the “Percent Effect” value was 6.326%. `O=C(O)C(F)(F)F.O=C(O)C(F)(F)F.c1cc(CN2CCO[C@H]3[C@H](OCC4CCCC4)CC[C@@H]32)ccn1` was tested, and the “Percent Effect” value was 3.983%. `Cc1cccc(Nc2cc(C)nc(C3CCCCN3CC(N)=O)n2)n1` (stereo not drawn) was tested, and the “Percent Effect” value was -15.32%. In the case of `CC(C)(C)c1ncc(C(=O)NC(C(N)=O)c2ccccc2)s1` (stereo not drawn), the “Percent Effect” value is reported as -32.92%. For `NC(=O)c1ccc(CN2C(=O)C3(CCNCC3)Nc3ccccc32)cc1`, the “Percent Effect” value was 0.2477%. `Cc1cc(CNc2cncc(C(=O)N(C)C)n2)c2[nH]c(C)c(C)c2c1` was tested, and the “Percent Effect” value was -11.36%. For `CC(Cn1cccn1)NCc1csc(-c2ncccn2)n1` (stereo not drawn), the “Percent Effect” value was -0.311%. With `CN(C)CC(=O)N1CCC2(CC1)CN(c1ccsc1)C(=O)CO2.O=C(O)C(F)(F)F` the “Percent Effect” value was -14.58%. With `CC1=C(C#N)C(=O)N(C)C(=O)/C1=C\C1=Cc2ccccc2OC1` the “Percent Effect” value was -26.04%. `Cc1nc(Nc2ncc(C)s2)cc(C2CCCN2S(C)(=O)=O)n1` (stereo not drawn) was tested, and the “Percent Effect” value was -9.231%. In the case of `Cc1cc(C)n(-c2ccc(NCCNS(=O)(=O)c3ccccc3)nn2)n1`, the “Percent Effect” value is reported as 7.275%. `CCn1ncc2c1C(COCC1CC1)CN(c1ccc(C)nn1)C2.O=C(O)C(F)(F)F.O=C(O)C(F)(F)F` (stereo not drawn) was tested, and the “Percent Effect” value was 28.05%. `CC(Cn1cccn1)NCc1csc(-c2cccs2)n1` (stereo not drawn) was tested, and the “Percent Effect” value was 54.31%. For `O=C(O)C(F)(F)F.O=C(c1cnccn1)N1CC2(CCN(Cc3ccsc3)C2)C1`, the “Percent Effect” value was -14.16%. With `COC1COC2(CCN(CC3CC3)CC2)C1.O=C(O)C(F)(F)F` (stereo not drawn) the “Percent Effect” value was -5.009%. With `CN(CCc1ccccn1)C(=O)c1cnn(-c2ccccc2F)c1N` the “Percent Effect” value was 25.3%. For `Cn1cnc(S(=O)(=O)N2CCCC2)c1Cl`, the “Percent Effect” value was 74.4%. In the case of `Cc1ccoc1C(=O)N1CCn2nnc(COc3cccnc3)c2C1.O=C(O)C(F)(F)F`, the “Percent Effect” value is reported as -27.69%. `O=C(CSCC1CC1)N1CCCC(c2nccn2Cc2ccccn2)C1` (stereo not drawn) was tested, and the “Percent Effect” value was -24.76%. With `O=c1cc(C2CCNCC2)nc(CCc2ccccn2)[nH]1` the “Percent Effect” value was 6.043%. `Cc1nc2[nH]cnc(NCCN3CCCC3)c-2n1` was tested, and the “Percent Effect” value was 57.49%. With `Cl.Nc1ncc(-c2csc(NC(=O)C[C@H]3COCCN3)n2)cn1` the “Percent Effect” value was -19.35%. With `Cn1cccc1C(=O)N1C[C@H]2CN(Cc3cccs3)C[C@H]2C1.O=C(O)C(F)(F)F` the “Percent Effect” value was -10.6%. `CN(Cc1coc(-c2ccccc2)n1)CC1CCCN1c1cccnn1` (stereo not drawn) was tested, and the “Percent Effect” value was 7.112%. For `CC(C)COC(=O)N1CC(=O)N(CCCc2ccccc2)CC(O)C1` (stereo not drawn), the “Percent Effect” value was 54.63%. In the case of `COc1ccc(CN(Cc2cccnc2)CC2CCCO2)c(OC)c1.O=C(O)CC(O)(CC(=O)O)C(=O)O` (stereo not drawn), the “Percent Effect” value is reported as 5.923%. `Cc1noc(C)c1CN1C[C@@H]2COC[C@@H](CC(=O)N3CCCCO3)[C@@H]2C1.O=C(O)C(F)(F)F` was tested, and the “Percent Effect” value was -4.663%. With `O=C(O)C(=O)O.c1cncc(CN2CCC(c3ccc4c(c3)OCO4)CC2)c1` the “Percent Effect” value was -6.288%. For `Cc1cc(CN(C)CCN(C)c2ccccc2)no1`, the “Percent Effect” value was 0.1875%. For `CC1(C)CC(=O)N(CC(=O)Nc2ccon2)c2ccccc21`, the “Percent Effect” value was 77.91%. With `COCC(C)(CCO)NC(=O)Nc1cccc(Br)c1C` (stereo not drawn) the “Percent Effect” value was 16.48%. `CN(CC(=O)N(C)C1CCCCC1)Cc1nc2ccccc2c(=O)[nH]1` was tested, and the “Percent Effect” value was 97.32%. In the case of `CCOCC(=O)N1CCC(c2cc3ncccc3c(O)n2)CC1`, the “Percent Effect” value is reported as -9.964%. For `CC(C)C(C)NC(=O)c1ncn2c1CN(C)S(=O)(=O)c1ccccc1-2.O=C(O)C(F)(F)F` (stereo not drawn), the “Percent Effect” value was -5.107%. With `COc1nccnc1N1C[C@@H]2CC[C@H](C1)N(CC=C(C)C)C2=O` the “Percent Effect” value was -19.62%. In the case of `Cc1nnc2n1CCN(Cc1ncc(-c3ccc(Cl)cc3)o1)C2`, the “Percent Effect” value is reported as -15.98%. With `Cc1cccc(CN2CC[C@H]3[C@@H]2CC(=O)N3CC2CC2)n1.O=C(O)C(F)(F)F` the “Percent Effect” value was -9.975%. For `N#Cc1cccc(OC23CCCN(CC2)C3)c1` (stereo not drawn), the “Percent Effect” value was -19.96%. With `CC(C)CCNc1nc(C(=O)NC2CC2)cs1` the “Percent Effect” value was 15.23%. `CCCC(=O)N(CCCN1CCOCC1)c1nc2c(C)ccc(Cl)c2s1.Cl` was tested, and the “Percent Effect” value was 99.14%. With `CNC(C)Cc1ccccc1Sc1ccc(O)cc1.Cl` (stereo not drawn) the “Percent Effect” value was 5.856%. In the case of `CN(C)CCOCC1CN(Cc2cccc(F)c2)Cc2nccn2C1.O=C(O)C(F)(F)F.O=C(O)C(F)(F)F` (stereo not drawn), the “Percent Effect” value is reported as -23.51%. In the case of `CCN(CC)C(=O)Cn1ccc2cc(NC(=O)NC3CC3)ccc21`, the “Percent Effect” value is reported as 61.18%. `Cc1cnn(CC2CCCN2Cc2nc3ccccc3n2C)c1` (stereo not drawn) was tested, and the “Percent Effect” value was 101.1%. For `Cl.Cl.c1cncc(OC[C@@H]2CCC[C@@]23CNCCO3)c1`, the “Percent Effect” value was -0.8406%. In the case of `CN(CCC(O)c1ccccc1)Cc1nc(-c2ccccc2)no1` (stereo not drawn), the “Percent Effect” value is reported as 28.98%. In the case of `CN(C)C(=O)N1CCC2(CC1)CN(Cc1ccccn1)C(=O)CO2.O=C(O)C(F)(F)F`, the “Percent Effect” value is reported as -0.5573%. `O=C(Cn1cccc2cc(-c3ccc(F)cc3)nc1-2)N1CCC(O)CC1` was tested, and the “Percent Effect” value was -13.39%. For `Cc1nnc(N2CC[C@H]3C[C@H](C(=O)N(C)C)O[C@@H]3C2)s1.O=C(O)C(F)(F)F`, the “Percent Effect” value was 7.027%. With `O=C(CCc1cncc(F)c1)NS(=O)(=O)c1ccc(F)cc1F` the “Percent Effect” value was 21.56%. With `Cc1noc(C(C)C)c1C(=O)NCCCN1CCNCC1.Cl` the “Percent Effect” value was 0.9177%. For `COC[C@]12COC[C@H]1CN(Cc1ccc3c(c1)OCO3)C2.O=C(O)C(F)(F)F`, the “Percent Effect” value was -2.808%. In the case of `Cc1cc(C)c(CNC(=O)NCCNc2cnccn2)c(=O)[nH]1`, the “Percent Effect” value is reported as -7.276%. With `Cc1ccc(CN(CCCn2ccnc2)Cc2cccs2)s1.O=C(O)CC(O)(CC(=O)O)C(=O)O` the “Percent Effect” value was 106%. With `Cn1ccnc1-c1noc(NCc2ccc(Br)cc2)n1` the “Percent Effect” value was -1.325%. For `COc1ccc2[nH]cc(C(=O)N3CC[C@H](CO)[C@@H](O)C3)c(=O)c2c1`, the “Percent Effect” value was -0.5763%. With `c1[nH]c(CC2CCCC2)nc1CN1CCCC2(CCOC2)C1` (stereo not drawn) the “Percent Effect” value was -0.6443%. For `Cl.FC(F)CNc1cnc(C2CCCN2)cn1` (stereo not drawn), the “Percent Effect” value was -21.09%. In the case of `CCc1cnc(N)nc1NCc1ccc(OC)c(OC)c1`, the “Percent Effect” value is reported as 5.948%. With `CO[C@H]1COCCN(Cc2c[nH]c3ccccc23)C1` the “Percent Effect” value was 82.59%. For `Cc1cc(N2CCN(Cc3cn(C)nc3C)CC2)cc(C2CCNC2)n1.Cl` (stereo not drawn), the “Percent Effect” value was -5.922%. For `Cc1nc(C)n(CC2CCCN2Cc2nc(N)c3ccccc3n2)n1` (stereo not drawn), the “Percent Effect” value was 90.98%. In the case of `Cc1cnc(NC(=O)c2cccc(CN(C)Cc3snnc3C)c2)s1`, the “Percent Effect” value is reported as 9.507%. With `CC(=O)N1C(CN2CCCC2)C[C@@H]2CN(C(=O)c3ccoc3)CC[C@@H]21.O=C(O)C(F)(F)F` (stereo partly drawn) the “Percent Effect” value was -8.828%. For `COCCN1C[C@@H]2[C@@H](OC)CCN(C(=O)Cc3ccsc3)[C@@H]2C1.O=C(O)C(F)(F)F`, the “Percent Effect” value was -5.727%. With `COc1cc2cc(C)c(SCCN3CCCC3)nc2cc1OC.Cl` the “Percent Effect” value was 5.186%. `O=C(O)C(F)(F)F.O=C(O)C(F)(F)F.c1cncc(O[C@@H]2CC[C@H]3[C@H]2OCCN3C2CCCC2)c1` was tested, and the “Percent Effect” value was -35.82%. `CCOCCCn1c(NC(=O)c2cc(C)on2)nc2ccccc21` was tested, and the “Percent Effect” value was 59.74%. `Cc1c(NC(=O)c2cccc(Br)c2)c(C(=O)N(C)C)nn1C` was tested, and the “Percent Effect” value was -8.879%. For `CCn1ccnc1CNCc1ccc(C)cc1OC(C)(C)C`, the “Percent Effect” value was 55.22%. For `Cc1cc(Oc2ccc(NC(=O)C3CC3)cc2)cc(C2CCNCC2)n1.Cl`, the “Percent Effect” value was 4.147%. For `Cc1csc2c(N3CCNC(C(=O)Nc4ccc(F)cc4)C3)ncnc12` (stereo not drawn), the “Percent Effect” value was 27.39%. In the case of `COc1ccc(C2CCCCCN2S(=O)(=O)N(C)C)cc1` (stereo not drawn), the “Percent Effect” value is reported as 68.3%. For `Cc1ncc(CNC(C)(C)CO)c2cc(C(=O)c3ccc(Br)cc3)oc12`, the “Percent Effect” value was 39.89%. For `Cc1cc(NC2CCN(c3ccc(F)cc3)CC2)n2nc(C)cc2n1`, the “Percent Effect” value was 11.63%. For `Cc1nn(C)c(C)c1S(=O)(=O)N1C[C@@H]2C[C@@H](C)O[C@@H]2C1.O=C(O)C(F)(F)F`, the “Percent Effect” value was 3.558%. `Cc1cc(=O)[nH]c(-n2nc(-c3cccs3)cc2N)n1` was tested, and the “Percent Effect” value was 94.15%. `CCn1ccc(C(=O)N2CCCC2c2nnc(-c3scnc3C)o2)n1` (stereo not drawn) was tested, and the “Percent Effect” value was -2.34%. With `CCOCc1nn(C)c2c1CN(Cc1cccs1)CC2.O=C(O)C(F)(F)F` the “Percent Effect” value was 29.88%.
